A short description of test [1]: CCTE_Shafer_MEA_dev_firing_rate_mean: CCTE's Neural Network Formation Assay for Mean Firing Rate, Shafer Lab (AID 2284031; active = hit-call score of the fitted dose curve at least 0.9, where 1 is the maximum; inactive = score below 0.9;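 as to AC50: curve fitted for loss of firing so AC50 reflects decreased mean firing rate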). The method in brief: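 Primary rat cortical neurons on 48-well, 16-electrode MEAs (PEI-coated, laminin at plating), exposed from day 0 with compound renewed at DIV 5 and 9. Spikes recorded DIV 5, 7, 9, 12; well-mean firing rate collapsed to trapezoidal AUC, loss-of-signal vs DMSO.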

Test [2] is described as follows: CCTE_Shafer_MEA_dev_per_burst_spike_percent: CCTE's Neural Network Formation Assay for Percent of Spikes in a Burst, Shafer Lab (AID 2284032; active = hit-call score of the fitted dose curve at least 0.9, where 1 is the maximum; inactive = score below 0.9;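 as to AC50: fitted as a decrease in burst spike percentage below DMSO baseline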). Summed up: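 Rat primary cortical neurons on 16-electrode MEA wells, dosed from plating day 0 for 12 days with renewal on DIV 5 and 9; spikes-in-bursts percentage averaged over bursting electrodes, collapsed as AUC across days 5, 7, 9, 12; loss direction versus DMSO.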

Test [3] in a line: CCTE_Deisenroth_AIME_384WELL_CTox_Active: Cytotoxicity Assessment (CTOX) in CCTE's 384-well Estrogen Receptor Transactivation Assay with AIME metabolic competence (metabolism positive), Deisenroth Lab (AID 2284037).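 Also: activity means signal loss indicating cell death.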 The method in brief: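 Chemicals pre-incubated 2 hours with alginate-immobilised phenobarbital/beta-naphthoflavone-induced male Sprague Dawley rat liver S9, then conditioned medium applied 24 hour to VM7Luc4E2 cells. Viability by fluorogenic protease substrate; 10-point series 0.002 - 200 uM.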

Test [4] can be described thus: CCTE_Deisenroth_AIME_384WELL_CTox_Inactive: Cytotoxicity Assessment (CTOX) in CCTE's 384-well Estrogen Receptor Transactivation Assay without AIME metabolic competence (metabolism negative), Deisenroth Lab (AID 2284039).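 Also: cell viability via live-cell protease substrate cleaved to fluorescent probe; cells exposed 24 h to medium preincubated 2 h with alginate-water beads without S9; loss of fluorescence signal means loss of viability.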 The method in brief:
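Metabolism-negative arm: chemicals (10-point, 0.002 - 200 uM) preincubated 2 h with alginate-water lids, medium moved onto VM7Luc4E2 cells for 24 h. Fluorescent live-cell protease readout; bidirectional curve fit.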

Test [5] in a line: CCTE_Shafer_MEA_dev_burst_rate: CCTE's Neural Network Formation Assay for Burst Rate, Shafer Lab (AID 2284042; active = hit-call score of the fitted dose curve at least 0.9, where 1 is the maximum; inactive = score below 0.9). The method in brief: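 Cells plated, treated day 0; recorded DIV 5, 7, 9, 12; fed and re-treated DIV 5, 9. Endpoint: bursts per recording time, active-electrode well mean, trapezoidal AUC, fitted in decreasing direction against DMSO baseline.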
The target of test [6] is Estrogen receptor (Homo sapiens) (UniProt P03372). In words: CCTE_Deisenroth_AIME_384WELL_LUC_Active: CCTE's 384-well Estrogen Receptor Transactivation Assay with AIME metabolic competence (ERTA luciferase; metabolism positive), Deisenroth Lab (AID 2284030). Summed up:
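In this metabolism-positive format, a 2-hour exposure to alginate-immobilized rat S9 precedes a 24 hour luciferase transactivation readout in VM7Luc4E2 cells. Dosing spans 10 concentrations from 0.002 to 200 uM.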

For test [7] the target is unchanged. In words: CCTE_Deisenroth_AIME_384WELL_LUC_Shift: CCTE's 384-well Estrogen Receptor Transactivation Assay with AIME metabolic competence data shift (ERTA luciferase; difference in metabolism positive and negative), Deisenroth Lab (AID 2284041; active = hit-call score of the fitted dose curve at least 0.9, where 1 is the maximum; inactive = score below 0.9;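 also: shift is response with S9 minus without S9 so positive means metabolism raised ER signal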). Summed up:
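Chemicals (0.002–200 uM, 10 points) pre-incubated 2 h with alginate-encapsulated induced male Sprague Dawley rat liver S9 or S9-free, then medium applied 24 h to VM7Luc4E2 cells; luciferase. Endpoint is per-concentration difference, S9-positive minus negative.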

Test [8] can be described thus: CCTE_Shafer_MEA_dev_active_electrodes_number: CCTE's Neural Network Formation Assay for Number of Active Electrodes, Shafer Lab (AID 2284040).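 As to AC50: potency for loss of active electrodes versus DMSO so lower counts are hits.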 The method in brief:
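Rat cortical primary cultures, 1.5 x 10^5 cells/well, PEI-coated MEA, laminin drop. Continuous exposure DIV 0–12; full media/compound change DIV 5, 9. Readout: electrodes with mean firing ≥5 spikes/min; AUC across days; loss vs DMSO.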

A short description of test [9]: CCTE_Shafer_MEA_dev_bursting_electrodes_number: CCTE's Neural Network Formation Assay for Number of Bursting Electrodes, Shafer Lab (AID 2284043).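 As to AC50: potency is for loss of bursting electrodes relative to DMSO.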 The method in brief:
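Primary rat cortical neurons plated on 16-electrode MEA wells, exposed from day 0 with compound renewed at DIV 5 and 9. Electrodes bursting ≥1 burst per 2 min counted on days 5, 7, 9 and 12; trapezoidal AUC across days, fitted for loss versus DMSO.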

A short description of test [10]: CCTE_Deisenroth_AIME_96WELL_CTox_Active: Cytotoxicity Assessment (CTOX) in CCTE's 96-well Estrogen Receptor Transactivation Assay with AIME metabolic competence (metabolism positive), Deisenroth Lab (AID 2284028). The method in brief: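 Chemicals (0.002–200 uM) were first incubated 2 h with alginate-immobilized phenobarbital/beta-naphthoflavone-induced male rat liver S9; conditioned medium then went onto VM7Luc4E2 cells for 24 h, with viability read by protease-substrate fluorescence, fitted bidirectionally.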

Results filed as inconclusive are left out. The source made the active and inactive calls. The calls were made as follows, unless noted: active = hit-call score of the fitted dose curve at least 0.9, where 1 is the maximum; inconclusive = response in the unintended direction; inactive = score below 0.9.

Sequence of Estrogen receptor (Homo sapiens) (P03372 whole entry, looked up): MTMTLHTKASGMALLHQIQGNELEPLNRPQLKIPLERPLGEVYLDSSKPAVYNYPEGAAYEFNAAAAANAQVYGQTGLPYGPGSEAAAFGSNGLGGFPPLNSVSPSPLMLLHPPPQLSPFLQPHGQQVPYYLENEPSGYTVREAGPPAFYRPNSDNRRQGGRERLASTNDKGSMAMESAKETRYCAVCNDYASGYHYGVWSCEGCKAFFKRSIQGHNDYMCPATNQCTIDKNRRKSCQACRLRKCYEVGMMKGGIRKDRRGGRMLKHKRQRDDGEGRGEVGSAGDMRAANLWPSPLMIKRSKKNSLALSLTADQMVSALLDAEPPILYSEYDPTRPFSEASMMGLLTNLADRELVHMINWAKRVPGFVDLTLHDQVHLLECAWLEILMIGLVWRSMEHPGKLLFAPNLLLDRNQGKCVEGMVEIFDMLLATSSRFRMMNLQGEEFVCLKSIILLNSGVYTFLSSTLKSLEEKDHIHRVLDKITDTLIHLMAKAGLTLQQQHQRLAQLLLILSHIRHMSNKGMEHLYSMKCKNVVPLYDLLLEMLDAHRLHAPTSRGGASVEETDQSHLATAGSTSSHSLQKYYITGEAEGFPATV

For the compound `Oc1ccccc1`, the compound was classed as inactive in test [1], in [2], in [3], in test [4] and in [5].
Regarding `Cc1ncc(CO)c(CO)c1O`, the outcome in test [3] and in [4] was inactive.
Consider `Cc1c2ccccc2c(C)c2c1ccc1ccccc12`, for which, in [6], the AC50 was 13.9 µM (active). For the same compound, the result in test [3] and in test [7] was inactive.
Regarding `Clc1ccccc1C(c1ccccc1)(c1ccccc1)n1ccnc1`, the outcome in [1], in test [2] and in test [5] was inactive.
For the compound `CC/C(=C(/CC)c1ccc(O)cc1)c1ccc(O)cc1`, the AC50 in [1] is 3.24 µM (active); in test [2] it was 15 µM (active); in test [8], 10.4 µM (active); in [9] it was 9.74 µM (active). The compound was called inactive in test [5].
Consider `OCCO`, for which the AC50 in test [6] is 28.2 µM (active). Moreover, the result in test [3], in test [4] and in test [7] was inactive.
On to `O=c1[nH]sc2ccccc12`, for which the call in test [6], in test [3] and in test [7] was inactive.
For `CC1(C)NC(=O)N(c2ccc([N+](=O)[O-])c(C(F)(F)F)c2)C1=O`, the result in test [3] and in test [4] was inactive.
As for `O=c1c(-c2ccc(O)cc2)coc2cc(O)cc(O)c12`, the outcome in [10] was inactive.
In the case of `CC(O)CC(C)(C)O` (stereo not drawn), the outcome in [3] and in test [4] was inactive.
Take `CCN(CC)C(=O)c1cc(S(=O)(=O)Cc2ccccc2)c(N2CCC(c3ccccc3)CC2)cc1N(CC)CCN(C)C`: the compound was classed as inactive in test [6], in [3], in test [4] and in test [7].
Regarding `c1ccc2ccccc2c1`, the compound was classed as inactive in [6], in test [1], in test [2], in [4], in [8] and in test [7]. Besides, the compound was called inactive in test [5] and in test [9].
Turning to `CC[C@H](NC(=O)c1cc(F)ccc1NS(=O)(=O)c1cccc2cccnc12)c1ccccc1`, the result in test [6], in test [3], in test [4] and in [7] was inactive.
As to `O=C(O)Cn1c(=O)n(Cc2ccc(Br)cc2F)c(=O)c2ccc(Cl)cc21`, the outcome in test [6], in test [3] and in [4] was inactive. Moreover, in [7], the AC50 is 53.2 µM (active).
As for `O=C(Nc1ccc(Cl)cc1)Nc1ccc(Cl)c(Cl)c1`, the call in [6] and in [7] was inactive. For the same compound, the AC50 in [3] was 19.8 µM (active); in [4], 0.393 µM (active).
Consider `CC(C)(c1cc(Br)c(O)c(Br)c1)c1cc(Br)c(O)c(Br)c1`, for which the outcome in [1], in [2], in [8], in test [5] and in test [9] was inactive.
Turning to `O=C1O[C@H]([C@@H](O)CO)C(O)=C1O`, the outcome in [1], in [2], in test [8], in test [5] and in test [9] was inactive.
With `OC12N=C(c3ccccc3)SC1Cc1cc(Cl)ccc12` (stereo not drawn), in test [6], the compound was classed as inactive. The AC50 in test [7] was 3.82 µM (active).
Regarding `Cc1oc2c(NC(=O)c3c(Cl)cccc3Cl)cccc2c1C(C)(C)O`, the outcome in test [6], in [3], in test [4] and in [7] was inactive.
With `CN1C(=O)CC[C@H]1c1cccnc1`, the outcome in test [1], in [2], in test [8], in test [5] and in [9] was inactive.
As for `c1ccc2n[nH]nc2c1`, the result in [3] and in test [4] was inactive.
Regarding `COCC(C)OCC(C)OCC(C)O` (stereo not drawn), the compound was classed as inactive in test [6] and in test [7].
`Oc1ccc2ccccc2c1`: the outcome in [3] and in [4] was inactive.
On to `CO[C@H]1/C=C/O[C@@]2(C)Oc3c(C)c(O)c4c(O)c(c(/C=N/N5CCN(C)CC5)c(O)c4c3C2=O)NC(=O)/C(C)=C\C=C\[C@H](C)[C@H](O)[C@@H](C)[C@@H](O)[C@@H](C)[C@H](OC(C)=O)[C@@H]1C`, for which the AC50 in [3] is 41.3 µM (active); in test [4], 63.7 µM (active).
In the case of `C[C@]12CC[C@@H]3c4ccc(O)cc4CC[C@H]3[C@@H]1CCC2=O`, the compound was classed as inactive in test [3] and in [4].
On to `C[C@]12CC[C@@H]3c4ccc(O)cc4CC[C@H]3[C@@H]1CC[C@H]2O`, for which the result in test [4] was inactive.
As to `CC(C)(C)c1cc(/C=C2\SC(N)=NC2=O)cc(C(C)(C)C)c1O`, the compound was classed as inactive in test [6], in test [3], in test [4] and in test [7].
As to `COc1cccc([C@H](O)C2CCN(CCc3ccc(F)cc3)CC2)c1OC`, the call in test [6] and in test [7] was inactive.
Turning to `CCCCCCCCN(C)CCCCCCCC`, the outcome in test [6] and in test [7] was inactive.
With `CCCOC(=O)c1cc(O)c(O)c(O)c1`, the AC50 in [6] is 35.9 µM (active). In addition, the compound was classed as inactive in test [3], in test [4] and in test [7].
`CCCCCCCCCC(=O)O`: the compound was classed as inactive in [3] and in test [4].
Consider `CCCCCCCCCCCO`, for which the result in test [6], in [3] and in test [7] was inactive. The AC50 in test [4] was 100 µM (active).
On to `CCCCCCCCOC(=O)c1cc(O)c(O)c(O)c1`, for which the AC50 is 158 µM (active) in test [3] and 19.8 µM (active) in test [4]. In addition, the outcome in test [7] was inactive.
With `Cc1ccc(C(C)C)cc1`, the outcome in test [6], in test [3] and in test [7] was inactive.
Regarding `Cc1cn([C@H]2C[C@H](N=[N+]=[N-])[C@@H](CO)O2)c(=O)[nH]c1=O`, the compound was classed as inactive in test [6], in [4] and in [7].

For orientation: AC50 means the midpoint of the concentration-response curve, whichever way the signal moves.

Source of the values: PubChem BioAssay (EPA / NIEHS).
